Hits are enriched below; roughly 6.1% of the tested compounds scored in any of these assays.
ERG-DNA inh: qHTS for Small Molecule Inhibitors of the ERG Ets/DNA interaction; Transcriptional regulator ERG (Homo sapiens), P11308; fluorescence polarization, His-ERG Ets domain / labelled DNA; Potency, µM (series often up to 76.9 µM), usual class: inhibitors; actives 0.028% (n = 370,000); AID 624246, 2012; active = well fitted inhibition curve with a large enough effect in the polarisation, with a control signal flat; inconclusive = small, poorly fitted or top-dose-only effect, or effect the other way, or a change in a side signal; inactive = no such curve, though single readings can be large or run the other way; the % refers to the polarisation;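 note: polarization taken with two DNA probes labelled with fluorescein and Texas red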
Target sequence (P11308 whole entry, looked up, the tested form may be a part): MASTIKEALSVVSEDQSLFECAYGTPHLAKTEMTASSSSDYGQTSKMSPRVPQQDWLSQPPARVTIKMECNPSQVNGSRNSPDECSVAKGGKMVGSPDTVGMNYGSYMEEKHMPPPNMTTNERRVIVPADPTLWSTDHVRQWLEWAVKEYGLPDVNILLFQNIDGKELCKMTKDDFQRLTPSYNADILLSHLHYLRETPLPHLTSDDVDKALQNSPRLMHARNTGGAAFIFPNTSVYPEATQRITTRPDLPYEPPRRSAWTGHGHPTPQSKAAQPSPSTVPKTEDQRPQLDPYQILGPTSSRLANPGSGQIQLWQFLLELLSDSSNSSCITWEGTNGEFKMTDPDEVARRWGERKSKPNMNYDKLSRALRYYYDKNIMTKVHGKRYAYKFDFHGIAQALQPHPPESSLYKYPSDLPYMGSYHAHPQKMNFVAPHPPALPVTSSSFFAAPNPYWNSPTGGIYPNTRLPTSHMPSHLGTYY
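His-tagged ERG Ets domain (1 uM in the protein solution; 300mM KCl, 50mM Tris-HCl, 1mM EDTA, 1mM DTT, pH 7.5) received compound, then a probe mix of 5 nM fluorescein-DNA and 100nM Texas-615-DNA. Fluorescence polarization was read for both dyes.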
DRD3 antagonist: qHTS of D3 Dopamine Receptor Antagonist: qHTS; D(3) dopamine receptor (Homo sapiens), P35462; D3R cells, DiscoveRx beta-arrestin luminescence, antagonist mode; hits give low values; max response, negative = inhibition, %; actives 2.5% (n = 360,000); in the data active = max response below about -50%; inconclusive = no clear call, values can overlap the other calls
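Cells expressing the human receptor were seeded at 1500 cells/well, incubated overnight at 37 degrees C in 5% CO2, then exposed to library compounds with dopamine controls for 90 minutes at 37 degrees C before luminescent detection.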
D3 ag: qHTS of D3 Dopamine Receptor Agonist: qHTS | D3R DiscoveRx beta-arrestin cells, luminescence, 90 min | max activation, % | actives 0.58% (n = 410,000) | AID 652048, 2013; in the data active = max activation above about 30%
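Agonist-mode cell screen: cells plated at 1500/well and incubated overnight at 37 °C, then exposed to library compounds for 90 min at 37 °C. Detection reagent was added for 30–60 min at room temperature, and luminescence was read.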
D1 PAM: Potentiators of Human D1 Dopamine Receptor: qHTS. D(1A) dopamine receptor (Homo sapiens), P21728. HEK293 TREx D1 cells, calcium flux, dopamine EC20 potentiation. potentiation, % at 10 µM. actives 0.036% (n = 360,000). AID 504651, 2011; in the data active = potentiation above about 30%
D1 antagonist: Antagonist of Human D 1 Dopamine Receptor: qHTS. HEK293 TREx D1 cells, calcium flux, dopamine EC80; hits give low values. D(1A) dopamine receptor (Homo sapiens), P21728. actives 3.2% (n = 360,000). activity change, negative = inhibition, % at 10 µM; in the data active = activity change below about -30%
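Tetracycline-induced HEK293 T-REx cells with force-coupled D1 receptor were loaded with a no-wash calcium dye. Compound was added after a 10 s baseline and read kinetically for 180 s; EC80 dopamine was then added and calcium flux followed another 180 s.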
D1 agonist: Allosteric Agonists of the Human D1 Dopamine Receptor: qHTS | D(1A) dopamine receptor (Homo sapiens), P21728 | HEK293 T-REx D1 cells, calcium flux, agonist mode | activation, % at 2 µM | actives 1% (n = 360,000); in the data active = activation above about 30%
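Agonism was scored from calcium flux recorded over 180 s (1 read/s) after pintool compound addition, following a 10-cycle baseline. Cells were inducible force-coupled HEK293 TREx D1, plated overnight at 30 C and loaded with no-wash calcium dye.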
A number is an active result; i = inactive; ? = inconclusive; nt = no result shown; ! = a repeat was not active.

SMILES	ERG-DNA inh	DRD3 antagonist	D3 ag	D1 PAM	D1 antagonist	D1 agonist
CC(=O)NC(NC(=S)Nc1ccc(N=Nc2ccccc2C)cc1C)C(Cl)(Cl)Cl (stereo not given)	i	-81.4	i	i	i	i
COc1ccc(C(=O)C2CCCN(Cc3cccn3-c3ccccn3)C2)cc1F (stereo not given)	i	i	i	i	i	i
CC1CCCCC12NC(=O)N(CC(=O)NC1CCCc3ccccc31)C2=O (stereo not given)	i	i	i	i	i	i
COc1ccc(-c2cc(CCC(=O)N3CCN(c4cc(C)ccc4C)CC3)[nH]n2)cc1	i	i	i	nt	nt	nt
CC(C)N1CCc2c(sc(NC(=O)c3ccc(S(=O)(=O)N4CCOCC4)cc3)c2C(N)=O)C1	i	i	i	i	i	i
CCOc1ccc(NC(=O)CCN2CCN(c3ccccc3)CC2)cc1	i	-52	i	i	i	i
CCOC(=O)N1CCC(NC(=O)c2ccccc2C(=O)O)CC1	i	i	i	i	i	i
COCCCNC(=O)c1cc2c(=O)n3cccc(C)c3nc2s1	i	i	32!	i	-33!	i
Cc1nn(CC(=O)NCCc2ccccc2)c(=O)c2cccn12	i	?	i	i	i	i
Cc1cnc(NC(=O)c2c(-c3ccccc3)noc2C)s1	i	i	i	i	-34	i
CC(Oc1ccc2ccc(=O)oc2c1)C(=O)NC(Cc1c[nH]c2ccc(O)cc12)C(=O)O (stereo not given)	i	i	i	i	-87	i
CCc1nnc(NC(=O)c2ccc(S(=O)(=O)N(CC(C)C)CC(C)C)cc2)o1	i	-107	i	i	i	i
Nc1nc2ncccc2cc1C(=O)NC1CCCCC1	nt	i	77	nt	nt	nt
S=C1NCN(CCc2ccccc2)CN1Cc1ccccc1	i	i	i	i	i	53
CCOc1ccc(N(CC(=O)Nc2ccc(C)c(C)c2)S(=O)(=O)c2c(C)noc2C)cc1	i	-66	i	i	i	i
CC(CCc1ccc(O)cc1)N(C)CCc1ccccc1 (stereo not given)	i	?	i	i	-52	i
Cc1ccc(S(=O)(=O)c2nc(-c3ccccc3Cl)oc2NCCCN2CCOCC2)cc1	i	-53	i	i	i	i
COc1ccc(CNC(=O)c2[nH]c(C(F)(F)F)nc2-c2ccccc2)cc1	nt	i	i	nt	nt	nt
C[C@H]1CN([C@@H](C)CO)C(=O)CCCn2nncc2CO[C@@H]1CN(C)Cc1ccc2c(c1)OCCO2	nt	i	i	nt	nt	nt
O=C(COCc1cc(-c2ccc3c(c2)OCO3)on1)Nc1cc(C(F)(F)F)ccc1Cl	i	nt	i	i	i	33
Cc1ccc(NS(=O)(=O)c2cc(C(=O)N3CCN(C)CC3)ccc2C)cc1	i	i	i	i	-34	i
COc1ccc(S(=O)(=O)c2c(O)c3ccc(C(=O)Nc4ccc(F)cc4F)cc3[nH]c2=O)cc1	i	i	i	i	i	i
CCc1ccccc1OCC(=O)Nc1cccc(S(=O)(=O)N2CCCC2)c1	i	i	i	i	-30	i
CC1=C(C#N)C(c2ccccc2O)C(C#N)=C(C)N1	i	i	i	i	i	i
Cc1cc(Nc2nc3ccccc3nc2Cl)n(-c2ccc([N+](=O)[O-])cc2)n1	nt	i	i	i	i	i
COc1cc(NC(=O)c2oc3c(c2C)-c2nn(Cc4cccc(Cl)c4)cc2CC3)cc(OC)c1	i	nt	i	i	-31	i
O=C(NCc1cccnc1)/C(=C\c1ccc(-c2cccc(Cl)c2)o1)S(=O)(=O)c1ccccc1	i	-50.3	i	i	i	i
Cc1cc(C(F)(F)F)nn1Cc1n[nH]c(=S)n1-c1ccc(Cl)cc1	i	i	i	i	i	i

Source: PubChem BioAssay (National Center for Advancing Translational Sciences (NCATS))
